Compound activity as filed in PubChem BioAssay.
In the library only some 12% were active in any assay of this set; here they are far more common.
G9a inh: qHTS Assay for Inhibitors of Histone Lysine Methyltransferase G9a. 350,000 compounds, 8.8% hits. G9a H3K9 monomethylation, AlphaScreen, 2 h. Histone-lysine N-methyltransferase EHMT2 (Homo sapiens), Q96KQ7. Potency, µM (titrated, usually from 102 µM), without a hit: at the top dose activity, negative = inhibition, hits mostly inhibitors; note: potency is the fitted concentration of half-maximal effect; % is set by controls: 0 for no effect and ±100 for the full control effect; nearly all actives have a fitted effect of over 75% in size
Target sequence (Q96KQ7 913-1193 limits assumed): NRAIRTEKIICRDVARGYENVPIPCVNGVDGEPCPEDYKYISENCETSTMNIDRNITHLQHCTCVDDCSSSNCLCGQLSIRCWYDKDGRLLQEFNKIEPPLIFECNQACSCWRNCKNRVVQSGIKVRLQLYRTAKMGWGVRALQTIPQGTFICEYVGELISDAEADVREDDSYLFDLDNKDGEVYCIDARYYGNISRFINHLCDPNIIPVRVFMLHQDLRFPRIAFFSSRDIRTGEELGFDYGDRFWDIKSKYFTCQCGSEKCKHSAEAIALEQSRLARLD
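Compounds were preincubated with 20 nM G9a for 15 min, after which biotinylated H3K9 peptide (500 nM) and SAM (20 uM) started a 2 h room-temperature reaction. Monomethylated product was quantified by antibody-based AlphaScreen chemiluminescence.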
Sfp PPTase inh: qHTS Assay for Inhibitors of Bacillus subtilis Sfp phosphopantetheinyl transferase (PPTase); AID 1490, 2009; 4'-phosphopantetheinyl transferase ffp (Bacillus subtilis), Q9F4F7; 310,000 compounds, 3.5% hits; Biochemical Sfp PPTase activity, qHTS; Potency, µM, for inactives: largest response in the series, negative = inhibition, hits mostly inhibitors;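 note: the enzyme is Sfp with the accession as filed and its product quenches rhodamine fluorescence; potency is the fitted concentration of half-maximal effect; 0% = enzyme reaction without inhibitor and -100% = no enzyme wells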
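Sfp 15 nM + cpd, 15 min RT; start w/ rhodamine-CoA 5 uM, BHQ-2-YbbR 12.5 uM (final); 50 mM Hepes pH 7.6, 10 mM MgCl2, 0.01% NP-40, 0.01% BSA; read 525/598 nm at 0 and 30 min.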
PLK1 PBD inh: qHTS for Inhibitors of PLK1-PDB (polo-like kinase 1 - polo-box domain): Primary Screen; Serine/threonine-protein kinase PLK1 (Homo sapiens), P53350; Plk1 PBD binding of FITC phosphopeptide, fluorescence polarization; AID 720504, 2013; 360,000 compounds, 2.8% hits; Potency, µM, inactives show max response, negative = inhibition, usual class: inhibitors; note: potency is the fitted concentration of half-maximal effect; series mostly up to about 57 µM; % is set by controls: 0 for no effect and ±100 for the full control effect; nearly all actives have a fitted effect of over 65% in size
JMJD2A Tudor: qHTS Assay for Inhibitors of JMJD2A-Tudor Domain | Lysine-specific demethylase 4A (Homo sapiens), O75164 | AlphaScreen JMJD2A-Tudor / H3K4me3 peptide binding | Potency, µM (series often up to 114 µM), inactives show top-dose activity change, negative = inhibition, usual class: inhibitors | 390,000 compounds, 4.4% hits | AID 504339, 2011; note: potency is the fitted concentration of half-maximal effect; % is set by controls: 0 for no effect and ±100 for the full control effect; nearly all actives have a fitted effect of over 50% in size
HP1b binding inh: HTS for Inhibitors of HP1-beta Chromodomain Interactions with Methylated Histone Tails; Chromobox protein homolog 1 (Homo sapiens), P83916; AlphaScreen HP1-beta / biotin-H3K9me3 peptide binding; Potency, µM (series often up to 114 µM), for inactives: at the highest dose activity change, negative = inhibition, hits mostly inhibitors; 390,000 compounds, 0.56% hits; note: potency is the fitted concentration of half-maximal effect; nearly all actives have a fitted effect of over 70% in size
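HP1-beta protein (50 nM final) preincubated 30 min at room temperature with biotinylated H3(1-18)K9me3 peptide (50 nM) in PBS pH 7.4, 0.01% Tween-20, then compound added for 30 min. AlphaScreen streptavidin donor/nickel chelate acceptor beads (10 ug/mL final), 30 min dark, luminescence read.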
BAZ2B block: qHTS Assay for Inhibitors of BAZ2B; Bromodomain adjacent to zinc finger domain protein 2B (Homo sapiens), Q9UIF8; AlphaScreen BAZ2B-H3K14Ac peptide displacement; Potency, µM (series often up to 114 µM), for inactives: top-dose activity change, negative = inhibition, actives largely listed as inhibitors; 360,000 compounds, 4.4% hits; AID 504333, 2011; note: potency is the fitted concentration of half-maximal effect; % is set by controls: 0 for no effect and ±100 for the full control effect; nearly all actives have a fitted effect of over 60% in size
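In this displacement format the biotinylated H3(5-23) peptide acetylated at Lys14 serves as ligand at 50 nM, with BAZ2B at 50 nM in PBS pH 7.4 containing 0.01% Tween-20. Donor and acceptor beads are 10 ug/mL final.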
Sfp inh conf: Confirmation qHTS Assay for Inhibitors of Bacillus subtilis Sfp phosphopantetheinyl transferase (PPTase); 380 compounds, 79% hits; shares compounds with Sfp PPTase inh; Potency, µM (highest dose often 114 µM), without a hit: at the highest dose activity change, negative = inhibition, actives largely listed as inhibitors; Sfp PPTase enzymatic assay, qHTS titration; AID 2701, 2010;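 note: potency is the fitted concentration of half-maximal effect; plate controls were uninhibited Sfp reaction for no effect and no enzyme control for full effect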
Target sequence (Q9F4F7 whole entry, looked up): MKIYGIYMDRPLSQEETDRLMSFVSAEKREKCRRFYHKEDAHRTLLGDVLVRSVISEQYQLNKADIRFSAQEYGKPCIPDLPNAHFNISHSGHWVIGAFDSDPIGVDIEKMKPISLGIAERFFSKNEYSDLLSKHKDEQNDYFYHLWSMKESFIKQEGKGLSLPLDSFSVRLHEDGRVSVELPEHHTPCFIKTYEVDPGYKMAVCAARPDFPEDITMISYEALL
Sfp gel assay: Gel-Based Assay for Inhibitors of Bacillus subtilis Sfp phosphopantetheinyl transferase (PPTase). 210 compounds, 20% hits. shares compounds with Sfp PPTase inh. purified Sfp, gel-based phosphopantetheinylation read-out. AID 2707, 2010. Potency, µM, most hits filed as inhibitors;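 active = potency below 100 µM; inconclusive = dose-dependent response but potency above 100 µM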;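 note: band intensities scaled against SCH202676 control wells before curve fitting; potency is an IC50 for inhibitors of Sfp transfer activity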
* = called active by the depositor; ! = not active in a repeat; [ ] = remark or other dose. Unless noted, calls come from the whole dose curve; as a rule, active = well fitted curve in the direction sought with a large enough effect; inconclusive = small, poorly fitted or top-dose-only effect, or another doubt; inactive = no such curve, though single readings can be large; an effect the other way counts as inactive or inconclusive.

Results for Clc1ccccc1-c1nnc2sc(CCc3ccccc3)nn12 ?
G9a inh: 4.5µM*; Sfp PPTase inh: 13µM*; PLK1 PBD inh: 7.5µM*; JMJD2A Tudor: inconclusive; HP1b binding inh: inconclusive; BAZ2B block: 1%; Sfp inh conf: 12µM*

What do the screens show for `Cc1ccc2[nH]c(C(=O)NCCN3CCCC3)cc2c1`?
G9a inh: inconclusive; Sfp PPTase inh: 1%; PLK1 PBD inh: -6%; JMJD2A Tudor: -18%; HP1b binding inh: 27%; BAZ2B block: -27%

What do the screens show for `CCN(CC)S(=O)(=O)c1ccc2c(c1)nc(CCC(=O)O)n2C`?
G9a inh: 25µM*; Sfp PPTase inh: 20µM*; PLK1 PBD inh: inconclusive; JMJD2A Tudor: -15%[11.4 µM]; HP1b binding inh: 15%; BAZ2B block: -19%; Sfp inh conf: 47µM*

How did Cc1ccc2[nH]c(=O)c(CN(Cc3cccs3)Cc3nnnn3Cc3ccco3)cc2c1 do in these assays?
JMJD2A Tudor: inconclusive; HP1b binding inh: 5%[57 µM]

What do the screens show for `CC1=C(C(=O)O)N2C(=O)[C@@H](NC(=O)[C@@H](N)c3ccc(O)cc3)[C@@H]2SC1`?
G9a inh: 8%[21.5 µM]; Sfp PPTase inh: 32µM*; Sfp inh conf: -2%[53.7 µM]; Sfp gel assay: inconclusive

What do the screens show for `O=C(CN1C(=O)CC(c2ccco2)Sc2ccccc21)NCC1CCCO1` (stereo unspecified)?
G9a inh: 11µM*; Sfp PPTase inh: 11µM*; PLK1 PBD inh: -14%; JMJD2A Tudor: -27%; HP1b binding inh: 5%; BAZ2B block: -1%; Sfp inh conf: 7.4µM*

How did c1ccc(CCc2nn3c(Cn4cnc5ccccc54)nnc3s2)cc1 do in these assays?
G9a inh: 4µM*; Sfp PPTase inh: 10µM*; PLK1 PBD inh: 6.7µM*; JMJD2A Tudor: inconclusive; HP1b binding inh: -33%; BAZ2B block: -24%; Sfp inh conf: 13µM*

Results for O=C(c1ccccc1)N1CCN(C(=S)NCc2ccco2)CC1 ?
G9a inh: -24%; Sfp PPTase inh: 35µM*; PLK1 PBD inh: -11%; JMJD2A Tudor: -1%; HP1b binding inh: 9%; Sfp inh conf: 33µM*; Sfp gel assay: inconclusive

Results for COc1ccc(NC(=O)C2=C(C)Nc3nc(SCc4ccc(Cl)cc4)nn3C2c2cccc(OC)c2OC)cc1 (stereo unspecified) ?
G9a inh: -2%[59 µM]; JMJD2A Tudor: 6%; HP1b binding inh: 19%; BAZ2B block: -2%

What do the screens show for `O=S(=O)(c1ccc2c(c1)OCCO2)N1CCN(S(=O)(=O)c2ccccc2Cl)CC1`?
JMJD2A Tudor: -10%

Results for COCc1c(C(=O)NCC(c2ccco2)N2CCCC2)oc2ccccc12 (stereo unspecified) ?
PLK1 PBD inh: 0%

How did COc1ccc2[nH]c(C(=O)O)c(NS(=O)(=O)c3ccc(OC)c(OC)c3)c2c1 do in these assays?
G9a inh: inconclusive; Sfp PPTase inh: -13%; PLK1 PBD inh: inconclusive; JMJD2A Tudor: inconclusive; HP1b binding inh: -2%; BAZ2B block: inconclusive
